Results on 25 compounds are retold here after ChEMBL document CHEMBL5308504, “Tm Shift (DSF) assay results for EUbOPEN Chemogenomics Library” (2023).

As usually defined, the ΔTm is the shift of the melting midpoint relative to a reference.

What all share (conditions): Compound concentration 20.0 uM, Protein concentration 2.0 uM, Result type QC Liability
The target in experiment [1] is Tyrosine-protein kinase ABL1 (Homo sapiens) (UniProt P00519).
Experiment [2] concerns the target Cyclin-dependent kinase 2 (Homo sapiens) (UniProt P24941).
In experiment [3] the target is Casein kinase I isoform delta (Homo sapiens) (UniProt P48730).
Casein kinase I isoform delta (Homo sapiens), sequence (P48730 whole entry, looked up, canonical isoform): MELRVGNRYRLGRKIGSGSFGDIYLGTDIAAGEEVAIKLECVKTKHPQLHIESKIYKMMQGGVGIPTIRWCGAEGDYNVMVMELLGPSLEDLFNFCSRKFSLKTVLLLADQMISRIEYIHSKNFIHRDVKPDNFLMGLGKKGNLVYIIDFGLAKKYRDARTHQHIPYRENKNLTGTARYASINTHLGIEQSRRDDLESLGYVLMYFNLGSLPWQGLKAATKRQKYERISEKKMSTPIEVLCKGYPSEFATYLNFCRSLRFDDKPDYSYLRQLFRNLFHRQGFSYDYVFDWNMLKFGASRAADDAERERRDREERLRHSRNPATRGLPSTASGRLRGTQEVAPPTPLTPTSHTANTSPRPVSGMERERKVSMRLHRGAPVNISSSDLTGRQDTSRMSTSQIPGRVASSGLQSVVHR
The target of experiment [4] is Glycogen synthase kinase-3 beta (Homo sapiens) (UniProt P49841).
Glycogen synthase kinase-3 beta (Homo sapiens), sequence (P49841 whole entry, looked up): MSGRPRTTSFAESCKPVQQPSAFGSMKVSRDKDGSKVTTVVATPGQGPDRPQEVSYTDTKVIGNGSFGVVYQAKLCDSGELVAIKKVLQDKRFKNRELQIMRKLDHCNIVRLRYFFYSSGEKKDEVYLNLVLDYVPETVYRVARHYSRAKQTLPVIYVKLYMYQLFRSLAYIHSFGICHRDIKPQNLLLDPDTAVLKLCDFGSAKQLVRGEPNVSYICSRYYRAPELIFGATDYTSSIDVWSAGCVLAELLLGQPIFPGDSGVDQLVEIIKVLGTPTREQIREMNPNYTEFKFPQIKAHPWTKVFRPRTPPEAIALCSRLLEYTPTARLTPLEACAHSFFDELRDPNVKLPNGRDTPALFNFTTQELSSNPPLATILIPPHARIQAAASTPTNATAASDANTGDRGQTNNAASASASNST
Experiment [5] has as its target Mitogen-activated protein kinase 1 (Homo sapiens) (UniProt P28482).
The target in experiment [6] is T1, Aurora kinase A (Homo sapiens) (UniProt O14965).
T1 sequence (whole entry): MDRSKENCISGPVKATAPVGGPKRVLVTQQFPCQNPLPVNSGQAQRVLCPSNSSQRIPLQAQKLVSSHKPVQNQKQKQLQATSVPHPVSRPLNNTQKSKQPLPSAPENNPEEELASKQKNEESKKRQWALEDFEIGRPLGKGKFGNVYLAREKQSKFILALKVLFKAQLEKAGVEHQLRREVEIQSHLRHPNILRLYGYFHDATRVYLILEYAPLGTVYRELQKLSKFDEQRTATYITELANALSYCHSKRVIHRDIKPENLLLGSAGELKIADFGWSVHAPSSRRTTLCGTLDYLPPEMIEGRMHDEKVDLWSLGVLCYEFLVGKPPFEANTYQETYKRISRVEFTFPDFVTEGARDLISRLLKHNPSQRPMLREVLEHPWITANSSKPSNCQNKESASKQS

Tyrosine-protein kinase ABL1 (Homo sapiens), sequence (P00519 whole entry): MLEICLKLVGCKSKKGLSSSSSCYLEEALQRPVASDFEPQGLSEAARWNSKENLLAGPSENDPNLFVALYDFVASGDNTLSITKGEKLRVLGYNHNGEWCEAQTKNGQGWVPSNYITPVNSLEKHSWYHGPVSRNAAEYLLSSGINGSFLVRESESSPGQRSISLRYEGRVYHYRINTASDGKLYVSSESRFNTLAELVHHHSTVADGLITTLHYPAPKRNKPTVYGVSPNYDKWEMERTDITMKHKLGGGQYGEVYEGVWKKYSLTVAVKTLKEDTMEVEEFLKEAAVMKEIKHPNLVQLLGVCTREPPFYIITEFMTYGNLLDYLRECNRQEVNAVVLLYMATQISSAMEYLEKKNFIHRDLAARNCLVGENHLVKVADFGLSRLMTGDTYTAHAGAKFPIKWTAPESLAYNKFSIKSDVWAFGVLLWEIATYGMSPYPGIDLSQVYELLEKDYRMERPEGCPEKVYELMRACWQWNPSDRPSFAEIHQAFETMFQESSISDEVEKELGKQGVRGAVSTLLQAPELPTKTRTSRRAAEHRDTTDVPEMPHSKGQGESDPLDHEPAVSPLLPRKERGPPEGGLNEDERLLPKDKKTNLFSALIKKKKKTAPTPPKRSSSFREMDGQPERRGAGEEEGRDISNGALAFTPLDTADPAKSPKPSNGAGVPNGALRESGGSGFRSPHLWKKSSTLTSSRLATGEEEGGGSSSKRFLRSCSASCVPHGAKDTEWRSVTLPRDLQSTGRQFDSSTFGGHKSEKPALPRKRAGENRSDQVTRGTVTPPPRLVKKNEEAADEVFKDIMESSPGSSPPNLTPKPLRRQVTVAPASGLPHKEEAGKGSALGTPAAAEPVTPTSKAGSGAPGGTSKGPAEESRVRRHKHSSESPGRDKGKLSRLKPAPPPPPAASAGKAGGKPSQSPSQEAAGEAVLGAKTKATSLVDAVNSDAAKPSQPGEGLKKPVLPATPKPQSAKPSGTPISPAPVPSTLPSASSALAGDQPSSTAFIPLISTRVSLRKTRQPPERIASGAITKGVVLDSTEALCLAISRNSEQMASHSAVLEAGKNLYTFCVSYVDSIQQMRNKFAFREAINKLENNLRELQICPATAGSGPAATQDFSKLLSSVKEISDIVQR
Mitogen-activated protein kinase 1 (Homo sapiens), sequence (P28482 whole entry): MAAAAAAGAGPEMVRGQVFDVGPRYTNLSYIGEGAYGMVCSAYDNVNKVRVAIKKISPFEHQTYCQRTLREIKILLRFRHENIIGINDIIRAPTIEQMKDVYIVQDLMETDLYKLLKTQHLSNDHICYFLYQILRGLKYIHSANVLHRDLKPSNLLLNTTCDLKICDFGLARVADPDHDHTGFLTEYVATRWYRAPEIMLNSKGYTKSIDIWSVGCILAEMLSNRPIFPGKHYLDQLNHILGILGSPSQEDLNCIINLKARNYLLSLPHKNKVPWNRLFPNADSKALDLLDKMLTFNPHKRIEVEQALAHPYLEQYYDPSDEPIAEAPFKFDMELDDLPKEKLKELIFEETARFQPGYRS

With `Cc1cc(SCc2sc(-c3ccc(C(F)(F)F)cc3)nc2C)ccc1OCC(=O)O`, the ΔTm in experiment [1] was 0 °C; in experiment [2], 0.3 °C; in experiment [3] it was 1.18 °C; in experiment [4], -1.11 °C; in experiment [5], 0.57 °C; in experiment [6] it was -2.58 °C.

`CCn1c(-c2nonc2N)nc2cncc(C(=O)N3CC[C@H](N)C3)c21`: the ΔTm in experiment [1] was -0.16 °C; in experiment [2], 0.25 °C; in experiment [3] it was 0.4 °C; in experiment [4], 6 °C; in experiment [5] it was 0.69 °C; in experiment [6] it was 0.77 °C.

For `Cc1cn(CCN2CCN(c3ccccc3-c3cc(C#N)cc(C(=O)NCCCN4CCCC4)c3)CC2)c2ccccc12`, the ΔTm is 0.13 °C in experiment [1]; 0.91 °C in experiment [2]; -2.16 °C in experiment [3]; -0.98 °C in experiment [4]; 0.52 °C in experiment [5]; -0.16 °C in experiment [6].

Regarding `N=C(N)NCCC[C@H](NC(=O)C(c1ccccc1)c1ccccc1)C(=O)NCc1ccc(CNC(N)=O)cc1`, the ΔTm in experiment [1] is -0.28 °C; in experiment [2], 0.46 °C; in experiment [3], 0.29 °C; in experiment [4] it was -0.57 °C; in experiment [5], 0.19 °C; in experiment [6], 0.09 °C.

Consider `C[C@@H](COCCC(=O)N1CCN(c2ncc(C(F)(F)F)cn2)CC1)Nc1cn[nH]c(=O)c1C(F)(F)F`, for which the ΔTm was 0.32 °C in experiment [1]; 0.9 °C in experiment [2]; -0.05 °C in experiment [3]; -0.82 °C in experiment [4]; 0.42 °C in experiment [5]; -0.45 °C in experiment [6].

With `CN(C)c1ncc2cc(-c3ccc(-c4ncccc4F)cc3Cl)c(=O)n(C[C@H]3OC[C@H](N)CO3)c2n1`, the ΔTm in experiment [1] is -0.17 °C; in experiment [2], 0.29 °C; in experiment [3], 0.68 °C; in experiment [4], -0.87 °C; in experiment [5], -0.05 °C; in experiment [6], -1.8 °C.

For the compound `CC(=O)Nc1ncc(CN2CCC[C@H](Cc3cc(C)nc(C)c3)C2)s1`, the ΔTm in experiment [1] was 0.26 °C; in experiment [2] it was -0.34 °C; in experiment [3], -0.41 °C; in experiment [4], -0.15 °C; in experiment [5], 0.35 °C; in experiment [6] it was 0.39 °C.

With `CCCCC(C)(O)C/C=C/[C@H]1[C@H](O)CC(=O)[C@@H]1CCCCCCC(=O)O` (stereo not given in full), the ΔTm is 0.39 °C in experiment [1]; 0.57 °C in experiment [2]; -0.02 °C in experiment [3]; 0.33 °C in experiment [4]; -0.33 °C in experiment [5]; -0.31 °C in experiment [6].

Consider `C[C@H](NC(=O)c1cnc2n1[C@](C)(Cc1ccc(C#N)cc1)C(=O)N2c1cc(Cl)c(F)c(Cl)c1)C(=O)NC1(c2ccccn2)CC1`, for which the thermal shift (ΔTm) in experiment [1] was 0.04 °C; in experiment [2], 0.07 °C; in experiment [3], 0.77 °C; in experiment [4], -3.42 °C; in experiment [5] it was 10.2 °C; in experiment [6] it was 0.19 °C.

Take `Cc1nn(-c2nc3ccc(Cl)c(Cl)c3[nH]2)c(O)c1C1OC(=O)c2ccccc21` (stereo not given): the ΔTm in experiment [1] is -0.04 °C; in experiment [2], 2.69 °C; in experiment [3], -0.14 °C; in experiment [4], 0.53 °C; in experiment [5], 0.2 °C; in experiment [6] it was 0.71 °C.

Regarding `Fc1ccc(-c2nc(-c3ccc4ccccc4c3F)[nH]c2-c2ccncc2)cc1`, the ΔTm in experiment [1] was 4.64 °C; in experiment [2], -0.5 °C; in experiment [3], 4.6 °C; in experiment [4], 8.59 °C; in experiment [5], 0.03 °C; in experiment [6], 0.26 °C.

As to `FC(F)c1cncc(-c2ccc3ncc4nnc(C5=CCCOCC5)n4c3c2)c1`, the ΔTm in experiment [1] came to 0.89 °C; in experiment [2], 0.55 °C; in experiment [3], 0.33 °C; in experiment [4] it was 2.58 °C; in experiment [5], 0.41 °C; in experiment [6], 1.62 °C.

On to `Cn1cc(NC(=O)c2ccc3nc4n(c3c2)CCCNC4=O)nc1C(=O)NC1CCCC1`, for which the ΔTm in experiment [1] is 1.61 °C; in experiment [2], 0.41 °C; in experiment [3], 0.38 °C; in experiment [4], -0.59 °C; in experiment [5], 0.46 °C; in experiment [6] it was 0.5 °C.

For the compound `Cc1cc(CN)cc(C)c1-c1ncn(C)c1-c1cncn1C`, the ΔTm in experiment [1] is 0.16 °C; in experiment [2], -0.16 °C; in experiment [3] it was 0.37 °C; in experiment [4], 0.19 °C; in experiment [5], 0.11 °C; in experiment [6], -0.37 °C.

As to `C1=Cc2ccccc2C(=C2CCN(CCCCc3nnn[nH]3)CC2)c2ccccc21`, the ΔTm in experiment [1] is -0.16 °C; in experiment [2], 0.18 °C; in experiment [3], -0.15 °C; in experiment [4] it was 0.27 °C; in experiment [5], -0.08 °C; in experiment [6], -0.37 °C.

Take `COc1ccccc1S(=O)(=O)Nc1ccc2c(c1)CN(C)C(=O)N2`: the ΔTm in experiment [1] is 0.09 °C; in experiment [2], 1.13 °C; in experiment [3] it was 0.79 °C; in experiment [4], -0.57 °C; in experiment [5], 0.21 °C; in experiment [6], -0.1 °C.

On to `COc1cc(-c2cc([C@H](O)C3CC3)n3ncnc(N)c23)ccc1CO`, for which the ΔTm in experiment [1] turned out to be 9.08 °C; in experiment [2] it was 0.4 °C; in experiment [3], 4.52 °C; in experiment [4], 0.91 °C; in experiment [5] it was 0.82 °C; in experiment [6] it was 1.06 °C.

`O=C(Nc1ccnc(NC(=O)C2CC2)c1)c1c(Cl)cccc1Cl`: the ΔTm stood at 5.46 °C in experiment [1]; 6.9 °C in experiment [2]; 0.54 °C in experiment [3]; 6.06 °C in experiment [4]; 0.23 °C in experiment [5]; 4.28 °C in experiment [6].

As to `Cc1nsc(Nc2cnc(C(F)(F)F)cn2)c1C(=O)Nc1ccc(O[C@H]2CCCN(CC(F)(F)F)C2)nc1`, the ΔTm is 0.72 °C in experiment [1]; 1.68 °C in experiment [2]; 0 °C in experiment [3]; -3.09 °C in experiment [4]; 0 °C in experiment [5]; 2.24 °C in experiment [6].

As for `CC[C@@H](C(=O)OC)n1c(=O)c2ccccc2n(Cc2cn(C)c3cccc(C)c23)c1=O`, the ΔTm was -0.76 °C in experiment [1]; 0.06 °C in experiment [2]; 0.32 °C in experiment [3]; -0.47 °C in experiment [4]; 0.23 °C in experiment [5]; -0.05 °C in experiment [6].

With `CC(C)(C#Cc1ccc(NC(=O)COc2ccccc2C(=O)c2ccccc2)c(Cl)c1)C(=O)O`, the ΔTm was 0.32 °C in experiment [1]; -1.47 °C in experiment [2]; -0.18 °C in experiment [3]; 0 °C in experiment [4]; -0.94 °C in experiment [5]; 0.27 °C in experiment [6].

As for `O=C(O)/C=C/c1ccc(Cn2ccnc2)cc1`, the ΔTm in experiment [1] was 0.1 °C; in experiment [2], 0.39 °C; in experiment [3], 0.22 °C; in experiment [4], 0.69 °C; in experiment [5], 0.29 °C; in experiment [6], 0.06 °C.

For `CN(CC(=O)Nc1ccc(F)c(F)c1F)C(=O)c1ccc2c(c1)OCCO2`, the ΔTm in experiment [1] was 0.3 °C; in experiment [2], 0.89 °C; in experiment [3] it was 0.08 °C; in experiment [4], -0.75 °C; in experiment [5], 0.49 °C; in experiment [6] it was -0.17 °C.

`COc1ccc(Br)cc1S(=O)(=O)NC(=O)/C=C/c1cc(Cl)ccc1Cc1ccc2ccccc2c1`: the ΔTm in experiment [1] is -0.6 °C; in experiment [2], -1.22 °C; in experiment [3] it was -6.17 °C; in experiment [4], -2.44 °C; in experiment [5], -4.21 °C; in experiment [6], -3.37 °C.

As for `Cc1cc(OCc2nc3ccccc3s2)ccc1NC(=O)Nc1ccc(Cl)c(Cl)c1`, the ΔTm in experiment [1] was 0.33 °C; in experiment [2], 1.38 °C; in experiment [3], -0.26 °C; in experiment [4], -1.81 °C; in experiment [5] it was -0.19 °C; in experiment [6], 0.13 °C.
